# PubChem BioAssay
# Assay: probe aNog binding to arrayed compounds – biochemical, biotinylated probe, 635/667 nm fluorescence, primary screen (AID 1115);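 also: probe is biotinylated aNog protein used at 0.15 µg/mL for 1 h at 4 C; z-score combines 667 nm fluorescence of each spot with its signal to noise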
# Details: small-molecule microarray, higher = more signal
row,Structure (SMILES),composite z-score
1,C=CCN1C(=O)[C@@]2(Cc3ccccc3)N=C(c3ccc(OCCCO)cc3)O[C@H]2c2ccccc21,0.79
2,CC(=O)Nc1ccc([C@H]2[C@H](C)CC[C@H]3C(=O)N4[C@@H](CC[C@@H](C)[C@@H]4c4ccc(NC(C)=O)cc4)C(=O)N32)cc1,0.33
3,COc1cc2c(cc1OC)CN(C(=O)[C@@H]1[C@H]3C(=O)O[C@H](c4ccccc4)[C@H](c4ccccc4)N3[C@H](c3ccccc3OCCO)[C@@]13C(=O)Nc1ccccc13)CC2,0.0101
4,CCOC(=O)C[C@H]1[C@H](OC(=O)Cc2ccc3c(c2)OCO3)[C@@H](NC(=O)c2ccc3ccccc3c2)c2cc(OCCCO)ccc2N1C(=O)Cc1ccc(OC)cc1,-0.568
5,CO[C@@H]1COC(=O)[C@H](C)NC(=O)CC=C[C@@H](C)[C@H](OC)COC(=O)[C@H](C)NC(=O)CC=C[C@H]1C,-0.248
6,CO[C@H]1COC(=O)CC=C[C@H](C)COC(=O)[C@@H](OCc2ccccc2)C=C[C@@H]1C,-0.424
7,CCCC[C@@H]1C[C@H]1[C@@H](NC(=O)c1ccccc1)c1ccccc1C(F)(F)F,1.39
8,CO[C@@H]1COC(=O)[C@H](C)NC(=O)CC=C[C@@H](C)[C@H](NS(=O)(=O)c2ccc(C)cc2)COC(=O)CC=C[C@@H]1C,-0.246
9,CC(=O)NCCCC[C@@H]1NC(=O)[C@H]2C[C@@H](C(=O)NCCCCCCN(C)C)[C@@H](c3cccc(OCCO)c3)N2C1=O,-0.0083
10,NC(=O)NCC#Cc1ccc2c(c1)[C@]1(C(=O)N2)[C@H](c2ccccc2OCCO)N2[C@H](c3ccccc3)[C@H](c3ccccc3)OC(=O)[C@H]2[C@@H]1C(=O)N1CCN(c2ncccn2)CC1,-0.582
11,C[C@]1(C(=O)NCc2ccccc2)c2ccccc2C(=O)N(Cc2cc(C(F)(F)F)cc(C(F)(F)F)c2)[C@H]1c1ccc(CO)cc1,-0.0047
12,C=C(COC)/C(=C/C[C@@H](OC(C)=O)c1cccc(OCCO)c1)c1cc(C(=O)OC)ccc1OC,0.717
13,COC(=O)[C@H]1[C@@H]2COc3ccccc3[C@H]2N[C@H]1C(=O)OC,-0.223
14,CCc1cccc(NC(=O)O[C@H]2[C@H](OC(=O)Nc3ccccc3)[C@@H](OC(=O)Nc3ccccc3)[C@@H](OC)O[C@@H]2CO)c1,1.34
15,C=CCN1C(=O)[C@]2(O[C@H](CCn3cc(CCO)nn3)[C@@H]([Si](C)(C)c3ccc(OC)cc3)[C@@H]2C)c2cc(NC(=O)c3ccc(OC)cc3)ccc21,0.188
16,C=C(COC)/C(=C/C[C@H](OC(C)=O)c1ccc(OCCO)cc1)c1cnc2ccccc2c1,0.0107
17,[N-]=[N+]=NCc1ccccc1C[C@]1(C(=O)N2CCCCC2)N=C(c2ccc(OCCCO)cc2)O[C@H]1c1ccccc1CN=[N+]=[N-],1.25
18,CO[C@H]1O[C@H](CO)[C@@H](OC(=O)Nc2ccccc2)[C@H](OC(=O)Nc2ccc3c(c2)OCO3)[C@@H]1OC(=O)Nc1ccc2c(c1)OCO2,0.038

row,Structure (SMILES),composite z-score
1,CCOC(=O)C1=C[C@@H](c2ccccc2)N(S(=O)(=O)c2ccc(C)cc2)[C@H]1c1ccc(F)cc1,0.862
2,CCCC=C(CCC)[C@@H](NC(=O)c1ccc(C(F)(F)F)cc1)c1ccccc1,0.644
3,COC(=O)C[C@H]1O[C@]2(C(=O)N(Cc3ccccc3)c3ccc(I)cc32)[C@@H](C)[C@@H]1[Si](C)(C)c1ccc(OC)cc1,-0.208
4,CCC(=O)[C@]12O[C@@]3([C@@H]4C(=O)OCC[C@@H]41)N(CC)C(C)=C(C(=O)OC)[C@@H](c1ccccc1)N3C2=O,-0.131
5,COCCOC(=O)N1C(=O)[C@@]2(c3cc(C#CC4=CCCCC4)ccc31)[C@H](c1ccc(O)cc1)N1[C@H](c3ccccc3)[C@H](c3ccccc3)OC(=O)[C@H]1[C@@H]2C(=O)N1CCCCCCC1,0.512
6,O=C(CS)NCCCCCNC(=O)[C@H]1C[C@H]2C(=O)N3CCC[C@H]3C(=O)N2[C@H]1c1ccc(O)cc1,-0.0207
7,CSCC[C@@H]1NC(=O)CC=C[C@@H](C)COC(=O)[C@H](CCSC)NC(=O)CC=C[C@@H](C)COC1=O,-0.255
8,COCCOC(=O)N1C(=O)[C@@]2(c3cc(C#CCNC(N)=O)ccc31)[C@H](C(=O)N1CCCCCCC1)[C@H]1C(=O)O[C@H](c3ccccc3)[C@H](c3ccccc3)N1[C@@H]2c1ccccc1OCCO,0.878
9,O=C1O[C@H](c2ccccc2)[C@H](c2ccccc2)N2[C@H]1[C@@H](C(=O)Nc1nc3ccccc3s1)[C@]1(C(=O)Nc3ccc(C#CC4(O)CCCCCC4)cc31)[C@H]2c1ccc(O)cc1,-0.387
10,CC[C@H]1C2=C3C(CC[C@H]4C(OC)OC[C@](C)([C@@H]34)N(C(=O)OC(C)(C)C)C2)C(CO)C1CO (stereo partly specified),-0.128
11,CC(C)(C)OC(=O)CC[C@@]1(C(=O)NCc2ccccc2)N=C(c2ccc(OCCCO)cc2)O[C@@H]1c1ccccc1,0.92
12,CC(C)[Si](OCC[C@H]1O[C@]2(C(=O)N(Cc3ccccc3)c3ccccc32)[C@@H](C)[C@@H]1[Si](C)(C)O)(C(C)C)C(C)C,0.0073
13,C[C@H]1COC(=O)[C@H](Cc2ccccc2)NC(=O)[C@@H](C)COC(=O)[C@H](Cc2ccccc2)NC1=O,-0.0026
14,COc1ccc([Si](C)(C)[C@H]2[C@H](CC(=O)N3Cc4ccccc4C[C@H]3CO)O[C@@]3(C(=O)N(Cc4cccc(N5CCOC5=O)c4)c4ccccc43)[C@@H]2C)cc1,0.232
15,CO[C@H]1COC(=O)[C@@H](OCc2ccccc2)C=C[C@H](C)[C@@H](OC)COC(=O)[C@H](OCc2ccccc2)C=C[C@@H]1C,-0.397
16,C=C(COC)C(=O)CC[C@H](OC(=O)c1ccccc1-c1ccccc1C(=O)O)c1cccc(OCCO)c1,0.0519
17,Cc1ccc(S[C@]2(C(=O)O)CC(=O)N(Cc3ccccc3)[C@@H]2c2ccc(CO)cc2)cc1,-0.0563
18,O=C(O)[C@@H]1Cc2c([nH]c3ccccc23)[C@@H](c2ccccc2)N1,-0.013
